The nature of test [1]: NCI Yeast Anticancer Drug Screen. Data for the rad50 strain (AID 155).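 Further: 0% = growth of vehicle-only cultures of the same strain.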 As to conditions: S. cerevisiae rad50 strain growth inhibition; at 50.0 µM; active compounds read high. The essentials:
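Compounds were tested on a yeast strain with an engineered DNA damage repair alteration; the reported value is growth inhibition normalised to vehicle treatment.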

Test [2] is described as follows: NCI Yeast Anticancer Drug Screen. Data for the mec2-1 strain (AID 157). The conditions noted are these: S. cerevisiae mec2-1 strain, at 50.0 µM, active compounds read high. The essentials: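 Readout is yeast growth inhibition, normalised to vehicle-treated controls, in the mec2-1 strain exposed to compound.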
A short description of test [3]: NCI Yeast Anticancer Drug Screen. Data for the sgs1 mgt1 strain (AID 161).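 Further: 0% = growth of cultures given vehicle only.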 As to conditions: S. cerevisiae sgs1 mgt1 strain, at 50.0 µM, active compounds read high. The essentials: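 Growth of a repair-deficient yeast mutant was monitored after compound treatment and expressed as inhibition relative to vehicle-treated cultures.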
The nature of test [4]: NCI Yeast Anticancer Drug Screen. Data for the cln2 rad14 strain (AID 165).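 Further: 0% = growth equal to vehicle treated cultures.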 The conditions noted are these: S. cerevisiae cln2 rad14 strain, at 50.0 µM, active compounds read high. The essentials:
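Relative to vehicle controls, growth inhibition of compound-treated cln2 rad14 yeast was recorded.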

A short description of test [5]: NCI Yeast Anticancer Drug Screen. Data for the bub3 strain (AID 167). As to conditions: S. cerevisiae bub3 mutant strain, at 50.0 µM, active compounds read high. The essentials:
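Growth of a checkpoint-deficient yeast mutant is measured after compound exposure. Values represent inhibition relative to vehicle.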

Test [6] in a line: NCI Yeast Anticancer Drug Screen. Data for the mlh1 rad18 strain (AID 175). As to conditions: S. cerevisiae mlh1 rad18 strain growth inhibition; at 50.0 µM; active compounds read high. The essentials: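 Test agents were incubated with a yeast strain of defined genotype (DNA damage repair defect). Inhibition of growth was derived by comparison with vehicle-exposed cultures.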

About 79,000 compounds went through this panel and 15% of them were active in at least one assay; those are over-represented in the sample as a whole. Unmarked numbers belong to inactive results. Active and inactive are the calls of the source. No stated cut-off is given here; in the data, active means growth inhibition above about 70%; inactive means the rest.

Take `COc1cc2cc(c1Cl)NC(=O)/C=C/[C@]1(C)O[C@H]1[C@H](C)[C@@H]1C[C@@](O)(NC(=O)O1)[C@H](OC)C=C/C=C(\C)C2`: the growth inhibition was 20.2% in test [1]; 4.55% in test [2]; 12.1% in test [3]; 22.1% in test [4]; 20.5% in test [5]; 21.4% in test [6].
Take `Cc1cc(C)c(C(=O)CCC(=O)O)c(C)c1`: the growth inhibition in test [1] was 11.8%; in test [2] it was 7.8%; in test [3] it was 16.6%; in test [4], 17.9%; in test [5], -4.7%; in test [6], 16.6%.
With `COc1ccccc1NC(=O)CC(=O)N1N=C(C)C(N=Nc2ccc(S(N)(=O)=O)cc2)C1=O` (stereo not drawn), the growth inhibition is 13.3% in test [1]; -1.65% in test [2]; -8.2% in test [3]; 12.8% in test [4]; 11% in test [5]; 11.3% in test [6].
In the case of `CCCCCCCCn1nnnc1C(F)(F)F`, the growth inhibition in test [1] is -3.1%; in test [2] it was 8.45%; in test [3], 6.75%; in test [4], -15.1%; in test [5], 1.45%; in test [6], -0.45%.
`O=C(O)C(CO)C(CO)C(=O)O` (stereo not drawn): the growth inhibition in test [1] was -12.9%; in test [2], -14.4%; in test [3] it was -7.05%; in test [4] it was -14.7%; in test [5], -22.8%; in test [6] it was -2.15%.
Regarding `NC(Cc1ccc(O)cc1)C(=O)NCCS(=O)(=O)O` (stereo not drawn), the growth inhibition in test [1] was 1.5%; in test [2] it was 9.85%; in test [3], 26.7%; in test [4], 11.2%; in test [5], 18.6%; in test [6] it was 0.65%.
Regarding `CC(C)(C)C([O-])=C1C(=O)c2ccccc2C1=O.CC(C)(C)C([O-])=C1C(=O)c2ccccc2C1=O.CC[O-].CC[O-].[Ti+4]`, the growth inhibition is 20.1% in test [1]; 47.1% in test [2]; 57.4% in test [3]; 47.3% in test [4]; 59.2% in test [5]; 46.2% in test [6].
Take `CCCC(C)c1ccc(C(=O)O)cc1` (stereo not drawn): the growth inhibition is 10.2% in test [1]; -10.7% in test [2]; 4.45% in test [3]; 11.2% in test [4]; -18.1% in test [5]; 20.9% in test [6].
For `COC/N=C(\NC#N)NCOC`, the growth inhibition was 20.5% in test [1]; -1% in test [2]; 9.5% in test [3]; 14% in test [4]; -11.7% in test [5]; 23.2% in test [6].
As for `Clc1ccc(-c2nnc(C34CC5CC(CC(C5)C3)C4)o2)cc1`, the growth inhibition in test [1] was -12.1%; in test [2], -8.65%; in test [3], -11.3%; in test [4], 2.3%; in test [5], -8.5%; in test [6], -18.6%.
For `CCN(c1ccccc1)c1nsc(Cl)n1`, the growth inhibition was -3.25% in test [1]; -10.8% in test [2]; -15.9% in test [3]; -9.4% in test [4]; 8.25% in test [5]; -16% in test [6].
Regarding `Cc1ccc(S(=O)(=O)Nc2ccc([N+](=O)[O-])cc2[N+](=O)[O-])cc1`, the growth inhibition in test [1] was 17.5%; in test [2], 15.3%; in test [3], -1.65%; in test [4] it was 9.85%; in test [5], 1.15%; in test [6] it was 17.8%.
Regarding `Nc1nc(-c2ccccc2)nc2[nH]ncc12`, the growth inhibition in test [1] was -5.45%; in test [2], -3.5%; in test [3], -11.2%; in test [4], -10.2%; in test [5], 1.6%; in test [6], 5.75%.
For the molecule `CC(=O)CCn1c(=S)sc2ccccc21`, the growth inhibition was -6.3% in test [1]; 30.2% in test [2]; 59.5% in test [3]; 12.2% in test [4]; 29.7% in test [5]; -28.6% in test [6].
For `COC(=O)C(=O)c1c(C(=O)OC)nc2nnc(N)n2c1-c1ccc(Cl)c(Cl)c1`, the growth inhibition in test [1] is 1.7%; in test [2] it was -2.8%; in test [3] it was -4.9%; in test [4] it was -29.9%; in test [5], 16.1%; in test [6], -7.55%.
As to `CC(C)(C)N(OC(=O)c1ccc(C#N)cc1)c1ccccc1`, the growth inhibition in test [1] was 15.4%; in test [2], 11.6%; in test [3] it was 3.55%; in test [4], 7.75%; in test [5], 4.2%; in test [6] it was 3.35%.
Turning to `Cc1cc2nc(Oc3ccccc3)nc(=O)n2o1`, the growth inhibition in test [1] was 2.3%; in test [2] it was 0.4%; in test [3], 6.7%; in test [4], -2.05%; in test [5], 11.8%; in test [6], -9.2%.
With `C=CCOc1cc2c(cc1C(C)c1ccc(OC)cc1)OCO2` (stereo not drawn), the growth inhibition in test [1] was 12.3%; in test [2] it was 0.75%; in test [3], 5.95%; in test [4], -10.3%; in test [5] it was 14.5%; in test [6], -0.6%.
For the molecule `O=C(O)C1CC[N-]CC1.O=C(O)C1CC[N-]CC1.[NH2-].[NH2-].[Pt+4]`, the growth inhibition is -5.4% in test [1]; 14.8% in test [2]; 2.2% in test [3]; 12.7% in test [4]; 2.6% in test [5]; 18.4% in test [6].
For the molecule `CCC(SC(CC)(CC(C)C)C(N)=O)C(N)=O` (stereo not drawn), the growth inhibition is 4.1% in test [1]; -5.65% in test [2]; 15.8% in test [3]; -53% in test [4]; 6.9% in test [5]; -14.4% in test [6].
For the molecule `CC1=C(O)c2cn(C)cc2C(=O)C1=O`, the growth inhibition in test [1] was 26.1%; in test [2] it was 24.9%; in test [3], 18%; in test [4], 26.6%; in test [5], 31.9%; in test [6], 28.3%.
As for `Cc1cc(=O)n(-c2ccc([N+](=O)[O-])cc2)c(C)c1C(=O)O`, the growth inhibition in test [1] is 3.25%; in test [2] it was -2.4%; in test [3], 4.85%; in test [4], -0.15%; in test [5] it was 7.9%; in test [6], -1.65%.
`Cc1nc2c(o1)C(=O)c1ccccc1C2=Nc1ccc(N2CCOCC2)cc1`: the growth inhibition in test [1] is 78.9% (active); in test [2] it was 29.7%; in test [3], 13.2%; in test [4], -1.15%; in test [5] it was 11.9%; in test [6], 39.1%.
For the molecule `C1CCC2CC(NC3=NCCO3)CCC2C1` (stereo not drawn), the growth inhibition is 8.85% in test [1]; 21.1% in test [2]; 0.35% in test [3]; -7% in test [4]; 22.2% in test [5]; -85.6% in test [6].
With `C=C(C)CNC(C)=O`, the growth inhibition in test [1] is -7.75%; in test [2], 3%; in test [3], 0%; in test [4] it was 0%; in test [5] it was 3.4%; in test [6], 1.95%.
Regarding `CC(C)=CCC1=C(OC2OC(CO)C(O)C(O)C2O)C(=O)c2ccccc2C1=O` (stereo not drawn), the growth inhibition in test [1] was 15.2%; in test [2], 15.6%; in test [3], 11.2%; in test [4], 6.95%; in test [5], 6.55%; in test [6], 5.5%.
Regarding `C/C(Nc1ccc(Cl)cc1)=C1/CCOC1=O`, the growth inhibition in test [1] was 19.1%; in test [2] it was 5.7%; in test [3], 35.5%; in test [4] it was 13.1%; in test [5], 11.7%; in test [6], -24.9%.
For the molecule `CCOC(=O)c1nnsc1NC(=O)Nc1ccc(Cc2ccc(NC(=O)Nc3snnc3C(=O)OCC)cc2)cc1`, the growth inhibition in test [1] was -14.3%; in test [2], 8.25%; in test [3], 12.2%; in test [4], 18.3%; in test [5], 5.45%; in test [6], 10.3%.
Regarding `COC(=O)/C(=N/O)C(C(=O)C=C(C)C)C(=O)C(=O)Nc1nc2ccc([N+](=O)[O-])cc2s1` (stereo not drawn), the growth inhibition in test [1] was 18%; in test [2] it was -4.55%; in test [3], 10%; in test [4], -58.8%; in test [5], 5.95%; in test [6], 6.25%.
For the molecule `COC1C(CO)OC(n2c3c(Cl)cccc3c3c4c(c5c6cccc(Cl)c6[nH]c5c32)C(=O)NC4=O)C(O)C1O` (stereo not drawn), the growth inhibition in test [1] is 16.8%; in test [2], 8.45%; in test [3] it was -1.4%; in test [4], 20.4%; in test [5], 7.4%; in test [6] it was -21.1%.
For `Nc1ccc(C(=O)OCCN2CCN(CCOC(=O)c3ccc(N)cc3)CC2)cc1`, the growth inhibition in test [1] was 28.9%; in test [2], 13.4%; in test [3], 12.6%; in test [4], 16.2%; in test [5], 1.6%; in test [6] it was 28.4%.
Turning to `O=C1C=C(C2=CC(=O)C(=O)c3ccccc32)c2ccccc2C1=O`, the growth inhibition in test [1] was 27.5%; in test [2] it was 9.45%; in test [3], 6.55%; in test [4], -5%; in test [5] it was 53.1%; in test [6], 35.2%.
For the molecule `CCN(CC)Cc1cc(OC(=O)c2cc(OC)c(OC)c(OC)c2)cc(C(=O)OC)c1`, the growth inhibition in test [1] is 3.2%; in test [2], 3.7%; in test [3], -19.1%; in test [4], -32%; in test [5], 8.5%; in test [6] it was -10.3%.
For `CCCCCCCC/C=C\CCCCCCCC(=O)N1CCN(C(=O)CCCCCCC/C=C/CCCCCCCC)C1`, the growth inhibition was 20.4% in test [1]; -13.3% in test [2]; 4.05% in test [3]; 16.4% in test [4]; 0.15% in test [5]; -8.35% in test [6].
For `CCOC(=O)NC(Nc1ccc(S(=O)(=O)Nc2ncccn2)cc1)(C(=O)OCC)C(F)(F)F` (stereo not drawn), the growth inhibition in test [1] is -0.55%; in test [2], -19.4%; in test [3], 10.9%; in test [4], 32.1%; in test [5] it was 16.9%; in test [6], 2.2%.
Consider `O=C(NN=C1CCCCC1)c1ccccc1`, for which the growth inhibition is -6% in test [1]; -10.1% in test [2]; -9.9% in test [3]; -25.8% in test [4]; -17.4% in test [5]; 0.2% in test [6].
Regarding `CC(C(=O)O)N(C)C(=O)c1cnc2ccccc2n1` (stereo not drawn), the growth inhibition in test [1] was -0.1%; in test [2], -1.15%; in test [3] it was -1.5%; in test [4] it was 23%; in test [5], 18.6%; in test [6] it was -2%.
Turning to `CC(=O)Nc1cc2[nH]c(=O)c3cc(Cl)ccc3c2cc1[N+](=O)[O-]`, the growth inhibition was 28.8% in test [1]; 36.1% in test [2]; 1.65% in test [3]; 27.1% in test [4]; 23.6% in test [5]; 57.8% in test [6].

The record behind these values is PubChem BioAssay (NCI).
